Shown are actives, neighbours in structure and some others; about 11% of the full set was active somewhere.
USP28 block: human USP28 deubiquitinase inhibition; hit rate 3% among 47,000; Q96RU2; inhibition, % at 25 µM; AID 1645857; purified USP28, Ub-rhodamine cleavage fluorescence, 30 min
USP30 inh: blocks human USP30 ubiquitin-rhodamine cleavage; Q70CQ3; purified USP30, Ub-rhodamine cleavage fluorescence; inhibition, % at 25 µM; hit rate 5.3% among 47,000; AID 1645860
USP17 block: inhibitors of human USP17 deubiquitinase; A8MUK1; purified USP17, Ub-rhodamine cleavage fluorescence, 3 h; inhibition, % at 50 µM; hit rate 6.5% among 47,000; AID 1645855
Target sequence (A8MUK1 whole entry, looked up): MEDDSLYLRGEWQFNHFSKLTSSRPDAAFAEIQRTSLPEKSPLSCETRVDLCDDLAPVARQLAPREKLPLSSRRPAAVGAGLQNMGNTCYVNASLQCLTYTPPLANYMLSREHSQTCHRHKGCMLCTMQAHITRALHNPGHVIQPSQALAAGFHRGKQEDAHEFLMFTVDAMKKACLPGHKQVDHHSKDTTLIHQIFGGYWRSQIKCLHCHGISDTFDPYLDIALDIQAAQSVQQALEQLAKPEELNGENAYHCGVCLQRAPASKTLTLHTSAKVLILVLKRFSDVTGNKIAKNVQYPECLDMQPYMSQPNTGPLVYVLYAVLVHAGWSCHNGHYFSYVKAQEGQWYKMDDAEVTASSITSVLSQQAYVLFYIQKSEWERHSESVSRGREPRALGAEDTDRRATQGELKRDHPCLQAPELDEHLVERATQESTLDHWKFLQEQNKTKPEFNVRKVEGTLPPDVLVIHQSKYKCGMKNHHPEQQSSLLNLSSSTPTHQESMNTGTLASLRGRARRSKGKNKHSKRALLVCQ
An asterisk follows results filed as active; . = no result shown. Rule as the data show it: active = inhibition above about 30%; inactive = the rest.

SMILES	USP28 block	USP30 inh	USP17 block
Cc1ccc(C(=O)CSc2nnc(CC(=O)Nc3ccccc3F)n2C)cc1	2	0	-10
COCCCNC(=O)C1c2ccccc2C(=O)N1Cc1ccc2c(c1)OCO2 (configuration not stated)	-6	0	0
CCOc1ccc(-n2c(SCC(=O)N3CC(=O)Nc4ccccc43)nnc2-c2ccc(OC)cc2)cc1	35*	17	51*
O=C(Nc1ccc2c(c1)OCO2)C(Cc1cc(Cl)cc2c1OCOC2)C(=O)c1ccccc1 (configuration not stated)	-4	2	0
COc1ccc(NS(=O)(=O)c2cccc(C(=O)NCc3ccc(OC)c(OC)c3)c2)cc1	6	5	1
CN(Cc1ccccc1)Cc1cn[nH]c1-c1ccc(F)cc1	13	8	0
Cc1nnc(SCC(=O)c2ccc3ccccc3c2)n1Cc1ccccc1	1	6	0
COc1cccc(NC(=O)C2C3C=CC4(O3)C2C(=O)N(CCc2ccccc2Cl)C4C(=O)NC2CCCCC2)c1 (configuration not stated)	-1	39*	39*
c1ccc(CN(Cc2ccccc2)c2c3c(nc4ncnn24)CCC3)cc1	23	39*	13
COc1ccc(-c2cc(C(=O)NCCC3=CCCCC3)nn2C2CCS(=O)(=O)C2)cc1 (configuration not stated)	43*	17	27
O=C(Cn1ccc2ccc(N3CCOCC3)nc21)NCc1ccc(F)cc1F	-110	-377	-82
Cc1ccc(-c2cc(C(F)F)n3ncc(C(=O)Nc4ccc(O)cc4)c3n2)cc1	6	20	35*
O=C(NC1CC1)c1cccn1Cc1noc(-c2ccc(Cl)cc2)n1	5	17	29
CC(OC(=O)CNC(=O)c1ccc(Br)cc1)C(=O)Nc1ccc2c(c1)OCCO2 (configuration not stated)	23	24	66*
Cc1ccc(N2CC(c3nc4ccccc4n3CCCOc3ccccc3)CC2=O)cc1 (configuration not stated)	11	56*	60*
COc1ccc2c(c1OC)C(=O)N1c3ccc(C)cc3N=C(c3ccccc3)CC21 (configuration not stated)	18	14	8
COCCn1cnc2c1c(=O)n(CC(=O)c1ccc3c(c1)OCCO3)c(=O)n2Cc1ccccc1	-9	-13	-24
CC1(C)CC(=O)c2cnc(NC(=O)c3ccco3)nc2C1	-1	9	6
CSc1cccc(C(=O)Nc2sc3c(c2C(N)=O)CCC(C)C3)c1 (configuration not stated)	-4	3	6
O=C(NCc1cccnc1)c1cccnc1-c1nc2ccccc2s1	6	13	16
CCc1ccc(NC(=O)CSc2ccc(N3CCC(C(=O)NC4CC4)CC3)nn2)cc1	67*	62*	62*
COc1ccc(NC(=O)CC2N=C(N3CCN(c4ccc(OC)cc4)CC3)NC2=O)cc1 (configuration not stated)	-9	2	2
COc1cc(C(=O)N2CCN(Cc3nnnn3-c3ccccc3)CC2)cc(OC)c1OC	0	1	3
O=C(Cn1cnc2ccccc2c1=O)NC(c1ccccc1)c1ccccc1	14	33*	18
Cc1ncc(CO)c2c1Oc1nc(-c3cccc(Cl)c3)nc(SCC(=O)N3CCCCC3)c1C2	19	-1	82*
SMILES	USP28 block	USP30 inh	USP17 block
Cc1c(C)n(-c2ccccc2)c2ncn(CC(=O)NCc3ccccc3F)c(=O)c12	14	22	7
COCCCn1c(SCC(=O)Nc2ccccc2C(=O)OC)nc2ccccc2c1=O	25	70*	42*
O=C(Cc1ccc(-c2ccccc2)cc1)Nc1ccc(F)cc1	-1	3	0
Cc1c(Cl)cccc1NC(=O)C1CCCN(c2nnc(-n3cccc3)s2)C1 (configuration not stated)	-13	-45	30
COc1cc(C2CCN(C(=O)NCc3cccnc3)CC2)on1	-9	-1	-3
CC1CCN(C(=O)c2cn(-c3cc(N4CCC(C)CC4)ncn3)cn2)CC1	71*	28	3
COc1ccccc1CCNC(=O)c1cc(C2CC2)nc2c1cnn2C(C)C	15	-6	2
Cc1nc(N2CCOCC2)nc2c1COCC21CCN(Cc2ccc(F)cc2)C1 (configuration not stated)	20	16	-2
CSCCC(NC(=O)c1sccc1C)c1nnc2ccccn12 (configuration not stated)	13	41*	15
COc1ccc(-c2nc(N3CCCC3)ncc2C(=O)O)cc1	1	0	0
COC(=O)C(NC(=O)CCc1nnc2ccc(N3CCN(c4cccc(OC)c4)CC3)nn12)C(C)C (configuration not stated)	3	9	7
O=C(Nc1ccc(-c2nnc3n2CCCCC3)cc1)c1cc2ccccc2o1	35*	-2	-2
O=C(CC(C(=O)Nc1ccc2c(c1)OCO2)C(=O)c1ccccc1)Nc1ccc(Cl)cc1F (configuration not stated)	19	59*	34*
CCC(C)c1ccccc1NC(=O)COC(=O)c1cccnc1Nc1cccc(C(F)(F)F)c1 (configuration not stated)	0	5	2
O=C1[C@@H]2Cc3ccccc3CN2C(=O)N1c1ccccc1[N+](=O)[O-]	11	16	-11
Cc1nc(-c2cccc(C(F)(F)F)c2)cc(N2CCC(O)CC2)n1	-12	-19	-26
COc1ccc(S(=O)(=O)N2CCc3ccccc32)cc1C(=O)NCc1ccc(F)cc1	9	16	-6
CCOC(=O)CSc1nc2nccnc2c(=O)n1Cc1ccccc1	1	-5	-10
N#Cc1c(C(F)(F)F)cc(-c2ccccc2)nc1N1CCOCC1	-5	0	30*
O=C(c1noc2c1COc1ccccc1-2)N1CCCN(Cc2ccccc2F)C1	13	16	1
c1ccc(CNc2cc(-c3ccccc3)nc(-c3ccccn3)n2)cc1	20	14	19
CC(C)(C)C(=O)COC(=O)c1c2c(nc3ccccc13)CCCCC2	2	6	11
Cc1ccccc1-c1nc(Cn2ccnc2C)no1	32*	14	9
COc1ccccc1C1CC(=O)Nc2n[nH]c(-c3ccccc3)c21 (configuration not stated)	7	0	.
O=C(CN1CCN(Cc2ccc3c(c2)OCO3)CC1)Nc1ccc(Cl)cc1C(=O)c1ccccc1	8	-8	11
O=C(c1ccc(OCC2CCCN(C(=O)c3ccc(F)cc3)C2)cc1)N1CCOCC1 (configuration not stated)	-6	-5	-3
CCC(C(=O)OC)n1cnc2c(nnn2-c2ccccc2)c1=O (configuration not stated)	-1	2	-1
O=C(Nc1cccc(F)c1)c1cnn(-c2ccccc2)c1C1CCNCC1	-3	3	-16
Cn1ccc2ccn(CC(=O)Nc3cccc(Cl)c3)c(=O)c21	13	0	21
COc1ccc(CNC(=O)c2cc(OCc3ccc(C)cc3)nc3ccccc23)cc1	.	.	25

Compound activity: PubChem, Buhrlage Lab, Dana-Farber Cancer Institute and Novartis Institutes for BioMedical Research (Cambridge, Mass)
